Results filed as inconclusive are left out. Values without a mark were called inactive. Active and inactive are the calls of the source. Calls come from the whole dose curve.
Biological target: Muscarinic acetylcholine receptor M1 (Homo sapiens) (UniProt P11229)
Assay: Cholinergic receptor muscarinic 1 (CHRM1) small molecule antagonists, cell-based qHTS assay (AID 1963588); note: nearly all actives have a fitted effect of over 40% in size
Settings: CHRM1-CHO antagonist mode, calcium flux fluorescence; series mostly up to 61.5 µM; activity, negative = inhibition: at the top concentration
Description: National Center for Advancing Translational Sciences [NCATS]
Division of Preclinical Innovation [DPI]
U.S. Environmental Protection Agency [EPA]
National Institutes of Environmental Health Sciences [NIEHS]
National Toxicology Program [NTP]
U.S. Food and Drug Administration [FDA]
The CHRM1 is a muscarinic receptor. This receptor plays a crucial role in learning and memory processes and has long been identified as a promising therapeutic target for the improvement of cognitive decline in Alzheimer's disease (AD). The CHRM1-CHO cell line stably expressing human muscarinic acetylcholine receptor M1 (CHRM1) can be used for screening agonists and antagonists of interactions between CHRM1 and its ligands. The CHRM1-CHO Calcium Flux Assay is a homogeneous fluorescence-based assay for detecting the intracellular calcium level using FDSS kinetic plate reader system.
Tox21 Assay Protocol Summary:
CHRM1-CHO cells were dispensed at 1000 cells/3uL/well in 1536-well black-clear bottom plates using a Multidrop Dispenser. After the assay plates were incubated at a 37 C/5% CO2 incubator for 18 h, 3 uL of Dye Loading Buffer was transferred to the assay plate by a Flying Reagent Dispenser. The assay plates were incubated at 37 C for 1h. For antagonist mode, 23 nL of compounds dissolved in DMSO, positive controls or DMSO only was transferred to the assay plate by a pin tool. After 5 min incubation at room temperature, 1.5 uL of acetylcholine at 50nM was added to each well. The fluorescence intensity in the plates was measured using FDSS 7000EX kinetic plate reader for 3 min at 1 sec intervals. Each test compound was measured at 15 concentrations in three independent runs.
% is set by controls: 0 for no effect and ±100 for the full control effect; potency is the fitted concentration of half-maximal effect.

Chain of Muscarinic acetylcholine receptor M1 (Homo sapiens) (P11229 whole entry, looked up): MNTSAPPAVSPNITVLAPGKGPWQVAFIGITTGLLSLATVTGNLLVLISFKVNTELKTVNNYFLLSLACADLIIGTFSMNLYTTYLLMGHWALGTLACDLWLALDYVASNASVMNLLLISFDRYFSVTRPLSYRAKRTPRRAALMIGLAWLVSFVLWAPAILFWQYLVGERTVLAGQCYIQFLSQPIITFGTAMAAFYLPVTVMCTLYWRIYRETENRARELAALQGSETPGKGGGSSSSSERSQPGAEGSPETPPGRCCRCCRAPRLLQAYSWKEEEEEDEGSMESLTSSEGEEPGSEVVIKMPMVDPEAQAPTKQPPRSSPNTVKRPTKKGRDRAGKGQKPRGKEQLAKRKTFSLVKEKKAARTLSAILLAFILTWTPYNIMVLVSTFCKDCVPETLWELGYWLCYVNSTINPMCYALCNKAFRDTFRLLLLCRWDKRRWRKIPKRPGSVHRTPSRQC

SMILES | activity, negative = inhibition | Potency
CC(Cc1ccc2c(c1)OCO2)NO (stereo not given) | 4.91% | 
C=CC(=O)OCCCCO | -10.4% | 
CC(C)[C@]12CC(=O)[C@H](C)[C@H]1C2 | 28% | 
CN(C)CCc1c[nH]c2cccc(O)c12 | 0.459% | 
CCc1ccc(C2CCNCC2)cc1 | 8.02% [at 28.3 µM] | 
COC(=O)c1ccccc1S(=O)(=O)NC(=O)Nc1nc(C)nc(OC)n1 | 17.7% | 
CO/N=C(\C(=O)OC)c1ccccc1CO/N=C(\C)c1cccc(C(F)(F)F)c1 | -16.7% | 
COc1cc(OC)nc(NC(=O)NS(=O)(=O)c2ncccc2OCC(F)(F)F)n1 | -6.57% | 
CC[C@H](C)[C@H]1O[C@]2(C=C[C@@H]1C)C[C@@H]1C[C@@H](C/C=C(\C)[C@@H](O[C@H]3C[C@H](OC)[C@@H](O[C@H]4C[C@H](OC)[C@@H](NC)[C@H](C)O4)[C@H](C)O3)[C@@H](C)/C=C/C=C3\CO[C@@H]4[C@H](O)C(C)=C[C@@H](C(=O)O1)[C@]34O)O2 |  | 23.7 µM (active)
CC[C@H]1C[C@@H]2C[C@H]3c4[nH]c5ccc(OC)cc5c4CCN(C2)[C@@H]13 | -26% | 
BrCC(Br)(Br)Br | -3.7% | 
CC(C)(C)c1ccc(CSc2cnn(C(C)(C)C)c(=O)c2Cl)cc1 | 1.26% | 
C=CC(=O)OCC | 2.55% | 
O=S(=O)(Cl)c1ccccc1 | 1.83% | 
CCS(=O)(=O)CCSP(=O)(OC)OC | -4.05% | 
Nc1ccc([N+](=O)[O-])cc1Cl | -15.3% | 
CCCCCCC(=O)CCCCCC/C=C/C[C@@H](O)[C@H](O)[C@@](N)(CO)C(=O)O | 3.07% [at 12.6 µM] | 
CC(O)C#N (stereo not given) | -1.23% | 
O=C(O)C(Br)(Br)Br | 18.3% | 
O=C(O)C(F)(F)C(F)(F)C(F)(F)C(F)(F)C(F)(F)F | 3.34% | 

SMILES | activity, negative = inhibition | Potency
CCCN | -6.35% | 
CCCSP(=S)(OCC)Oc1ccc(SC)cc1 (stereo not given) | -9% | 
O=C1OC(CCN2CCCCC2)OC1(c1ccccc1)c1ccccc1 (stereo not given) |  | 2.31 µM (active)
O=C(NC(=O)c1c(F)cccc1F)Nc1ccc(OC(F)(F)C(F)OC(F)(F)F)c(Cl)c1 (stereo not given) | -0.834% [at 28.3 µM] | 
CCCCCCCCBr | 7.15% | 
CC(C)(C)c1ccc(OP(=O)(Oc2ccccc2)Oc2ccccc2)cc1 | 13% | 
NS(=O)(=O)C(F)(F)C(F)(F)C(F)(F)C(F)(F)C(F)(F)C(F)(F)C(F)(F)C(F)(F)F | -1.05% | 
O=[N+]([O-])c1ccccc1Cl | 5.27% | 
CCCCCC[N+](=O)[O-] | -2.05% | 
O=C(O)C(F)(F)C(F)(F)C(F)(F)C(F)(F)C(F)(F)C(F)(F)C(F)(F)C(F)(F)C(F)(F)F | 8.86% | 
CCc1cc2c(s1)-n1c(C)nnc1CN=C2c1ccccc1Cl | 18.2% [at 28.3 µM] | 
CC(C)(C#N)C(C)(C)C#N | -19% | 
COP(=S)(OC)Oc1ccc([N+](=O)[O-])cc1Cl | -4.32% | 
N#CSCc1ccccc1 | -12.1% | 
CC(C)(COCC1CO1)COCC1CO1 (stereo not given) | -4.81% | 
Clc1ccc(-c2ccccc2)cc1 | -1.39% | 
O=[N+]([O-])c1cccc(CCl)c1 | 9.68% | 
O=C(O)CCCCCCNC1c2ccccc2CCc2ccccc21 | -15.7% [at 28.3 µM] | 
CC(C)O.CC(C)O.OCCN(CCO)CCO.OCCN(CCO)CCO.[Ti] | 4.3% | 
ClC1=C(Cl)C2(Cl)C(CBr)CC1(Cl)C2(Cl)Cl (stereo not given) |  | inactive
